From the supplement of paper PMC10849652
Targets with a hit are over-represented here; the source holds about 7,900 in all. About 0.6% of all pairs of compound and target were hits.

Key:
Assay in all cases: log2 fold change, soluble protein after heating vs DMSO (PISA); higher = thermal stabilisation; K562 cells, 10 uM, 30 min; active = over 0.2 and 3.5 SD of the protein, either way, in both replicates (recomputed)
[1] = compound: C1=CC=C(C=C1)[C@H](COC2=CC3=C(C=C2)NC(=O)N3)NC(=O)C4=CC=CN(C4=O)CC5=CC(=C(C=C5)F)F
How it was run: (§1)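 K562 cells (2×10^6 cells/mL) were treated with 10 μM compound for 30 min, and aliquots were heated for 3 min over 48°C-58°C. Pooled aliquots were extracted in PBS with 0.5% NP-40 at 4°C, and the supernatant after 21,000xg for 90 min was measured by TMTpro 16plex LC-MS/MS with channel sums equalised. Reported thermal stability, relative to control samples and from duplicates, is a log2 fold change.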

[2] = compound: CC1=C(SC2=C1C(=N[C@H](C3=NN=C(N32)C)CC(=O)N)C4=CC=C(C=C4)Cl)C
How it was run: as §1

[3] = compound: CC1=C2C(=CC=C1)N=C(N(C2=O)C3=CC=CC=C3C)CN4C=NC5=C(N=CN=C54)N
How it was run: as §1

[4] = compound: Cc1sc2c(c1C)C(c1ccc(Cl)cc1)=N[C@@H](CC(=O)OC(C)(C)C)c1nnc(C)n1-2
How it was run: as §1

[5] = compound: c1ccc([C@@H]2C[C@H]2NC2CCNCC2)cc1
How it was run: as §1

Measured: log2 fold change

GAGE12F (UniProt P0CL80)
inactive: [1] -0.016 | [2] 0.137 | [3] 0.109 | [4] -0.089 | [5] 0.012

GCLM (UniProt P48507)
inactive: [1] -0.014 | [2] 0.062 | [3] 0.108 | [4] 0 | [5] -0.053

GLUL (UniProt P15104)
UniProt P15104, sequence (P15104 whole entry, looked up): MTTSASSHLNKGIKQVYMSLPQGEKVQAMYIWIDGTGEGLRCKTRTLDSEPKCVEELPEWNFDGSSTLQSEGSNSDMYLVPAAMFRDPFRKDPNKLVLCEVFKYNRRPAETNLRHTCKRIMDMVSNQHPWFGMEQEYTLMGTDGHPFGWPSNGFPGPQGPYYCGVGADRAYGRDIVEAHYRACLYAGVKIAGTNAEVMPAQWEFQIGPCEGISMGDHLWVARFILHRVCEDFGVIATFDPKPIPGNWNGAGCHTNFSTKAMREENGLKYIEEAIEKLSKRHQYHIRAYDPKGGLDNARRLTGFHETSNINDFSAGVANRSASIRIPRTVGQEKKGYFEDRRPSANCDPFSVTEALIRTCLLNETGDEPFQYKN
inactive: [1] -0.015 | [2] 0.005 | [3] 0 | [4] -0.007 | [5] 0.02

GABARAPL1 isoform 2 (UniProt Q9H0R8)
inactive: [1] 0.02 | [2] 0.094 | [3] 0.073 | [4] -0.022 | [5] -0.036

IFRD2 isoform 2 (UniProt Q12894)
inactive: [1] -0.013 | [2] -0.091 | [3] -0.055 | [4] 0.063 | [5] 0.061

HNRNPF (UniProt P52597)
UniProt P52597, sequence (P52597 whole entry, looked up): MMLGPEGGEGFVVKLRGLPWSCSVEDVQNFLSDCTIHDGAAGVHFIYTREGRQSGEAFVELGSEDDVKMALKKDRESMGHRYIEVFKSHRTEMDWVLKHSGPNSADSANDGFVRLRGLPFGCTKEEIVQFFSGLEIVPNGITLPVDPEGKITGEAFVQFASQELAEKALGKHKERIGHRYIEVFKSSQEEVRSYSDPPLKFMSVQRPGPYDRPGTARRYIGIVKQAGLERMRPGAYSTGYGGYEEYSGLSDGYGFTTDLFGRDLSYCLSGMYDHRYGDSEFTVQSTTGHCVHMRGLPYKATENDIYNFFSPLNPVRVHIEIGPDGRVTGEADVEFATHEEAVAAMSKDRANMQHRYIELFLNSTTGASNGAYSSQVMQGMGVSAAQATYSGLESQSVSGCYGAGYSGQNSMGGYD
inactive: [1] -0.032 | [2] -0.049 | [3] -0.019 | [4] -0.02 | [5] -0.017

HECTD1 (UniProt Q9ULT8)
inactive: [1] 0.009 | [2] 0 | [3] 0.098 | [4] 0.051 | [5] -0.004

GSK3A (UniProt P49840)
UniProt P49840, sequence (P49840 whole entry, looked up): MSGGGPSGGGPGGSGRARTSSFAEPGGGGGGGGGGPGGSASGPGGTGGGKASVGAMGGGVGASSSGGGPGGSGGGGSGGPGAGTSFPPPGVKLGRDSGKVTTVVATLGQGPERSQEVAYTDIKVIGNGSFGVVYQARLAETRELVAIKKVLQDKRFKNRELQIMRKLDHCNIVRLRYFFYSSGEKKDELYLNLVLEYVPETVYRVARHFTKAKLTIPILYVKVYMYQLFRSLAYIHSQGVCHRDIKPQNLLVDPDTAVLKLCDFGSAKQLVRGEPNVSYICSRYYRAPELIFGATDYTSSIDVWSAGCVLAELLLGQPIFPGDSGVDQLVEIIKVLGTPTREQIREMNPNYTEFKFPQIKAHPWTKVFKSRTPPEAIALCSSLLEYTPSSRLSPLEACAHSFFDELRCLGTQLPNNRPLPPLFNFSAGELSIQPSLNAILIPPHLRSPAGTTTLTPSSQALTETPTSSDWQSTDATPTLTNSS
inactive: [1] 0.006 | [2] 0.099 | [3] 0.02 | [4] -0.014 | [5] -0.034

HSPA8 (UniProt E9PK54)
inactive: [1] 0.004 | [2] -0.108 | [3] 0.037 | [4] 0.099 | [5] -0.001

HIST2H3A (UniProt Q71DI3)
inactive: [1] 0.068 | [2] -0.153 | [3] -0.266 | [4] -0.221 | [5] 0.192

GNG5 (UniProt P63218)
UniProt P63218, sequence (P63218 whole entry, looked up): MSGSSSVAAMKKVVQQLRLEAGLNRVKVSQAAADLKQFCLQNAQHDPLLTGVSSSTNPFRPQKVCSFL
inactive: [1] 0.044 | [2] 0.063 | [3] 0.012 | [4] -0.064 | [5] 0.018

GBE1 (UniProt Q04446)
UniProt Q04446, sequence (Q04446 whole entry, looked up): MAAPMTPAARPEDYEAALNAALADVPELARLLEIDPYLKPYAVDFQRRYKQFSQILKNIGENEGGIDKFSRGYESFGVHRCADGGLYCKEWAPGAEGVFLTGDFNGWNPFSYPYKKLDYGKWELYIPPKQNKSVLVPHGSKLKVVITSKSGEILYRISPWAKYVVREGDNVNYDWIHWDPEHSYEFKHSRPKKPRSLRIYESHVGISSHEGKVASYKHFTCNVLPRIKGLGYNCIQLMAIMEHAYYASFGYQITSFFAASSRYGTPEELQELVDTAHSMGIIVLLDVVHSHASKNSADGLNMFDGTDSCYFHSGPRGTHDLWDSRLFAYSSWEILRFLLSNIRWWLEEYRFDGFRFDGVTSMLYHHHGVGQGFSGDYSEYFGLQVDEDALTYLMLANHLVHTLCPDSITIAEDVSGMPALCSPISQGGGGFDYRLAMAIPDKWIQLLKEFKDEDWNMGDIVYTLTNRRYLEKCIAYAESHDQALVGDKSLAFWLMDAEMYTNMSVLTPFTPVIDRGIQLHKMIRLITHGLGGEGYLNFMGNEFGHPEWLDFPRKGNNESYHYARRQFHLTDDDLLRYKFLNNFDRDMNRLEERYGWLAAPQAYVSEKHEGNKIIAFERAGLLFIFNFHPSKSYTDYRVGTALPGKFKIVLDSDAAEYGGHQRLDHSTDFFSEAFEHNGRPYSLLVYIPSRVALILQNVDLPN
inactive: [1] -0.116 | [2] 0.01 | [3] -0.009 | [4] 0.03 | [5] 0.008

HDDC2 (UniProt Q7Z4H3)
UniProt Q7Z4H3, sequence (Q7Z4H3 whole entry, looked up): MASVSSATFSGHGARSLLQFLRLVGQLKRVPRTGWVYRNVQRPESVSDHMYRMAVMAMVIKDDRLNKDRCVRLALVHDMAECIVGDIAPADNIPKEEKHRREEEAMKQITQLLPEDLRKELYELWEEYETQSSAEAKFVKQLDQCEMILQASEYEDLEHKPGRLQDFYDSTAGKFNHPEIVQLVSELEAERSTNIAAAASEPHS
inactive: [1] 0.009 | [2] 0.057 | [3] -0.012 | [4] -0.071 | [5] -0.038

GDI1 (UniProt P31150)
inactive: [1] -0.025 | [2] 0.054 | [3] 0.043 | [4] -0.022 | [5] -0.025

HADHA (UniProt P40939)
UniProt P40939, sequence (P40939 whole entry, looked up): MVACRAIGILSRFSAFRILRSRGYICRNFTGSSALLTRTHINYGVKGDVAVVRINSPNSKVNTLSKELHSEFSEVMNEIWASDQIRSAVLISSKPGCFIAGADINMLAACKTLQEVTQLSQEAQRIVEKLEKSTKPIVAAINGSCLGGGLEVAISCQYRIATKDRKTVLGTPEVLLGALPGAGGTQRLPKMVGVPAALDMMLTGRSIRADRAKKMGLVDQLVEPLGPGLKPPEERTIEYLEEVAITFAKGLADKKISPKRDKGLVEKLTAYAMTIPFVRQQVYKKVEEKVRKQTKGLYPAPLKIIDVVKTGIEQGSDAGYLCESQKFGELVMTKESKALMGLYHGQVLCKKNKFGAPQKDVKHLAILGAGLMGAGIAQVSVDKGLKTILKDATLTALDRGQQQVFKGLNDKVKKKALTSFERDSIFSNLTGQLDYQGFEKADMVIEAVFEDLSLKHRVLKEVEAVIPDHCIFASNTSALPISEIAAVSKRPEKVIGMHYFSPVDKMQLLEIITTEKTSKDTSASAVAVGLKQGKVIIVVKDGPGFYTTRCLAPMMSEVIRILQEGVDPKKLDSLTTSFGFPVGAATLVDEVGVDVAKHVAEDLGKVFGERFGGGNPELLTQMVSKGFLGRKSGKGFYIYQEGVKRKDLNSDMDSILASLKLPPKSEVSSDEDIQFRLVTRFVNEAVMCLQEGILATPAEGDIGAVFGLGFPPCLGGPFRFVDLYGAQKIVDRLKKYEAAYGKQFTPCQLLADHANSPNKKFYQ
inactive: [1] -0.218 | [2] 0.254 | [3] 0.214 | [4] 0.256 | [5] -0.051

HOOK3 (UniProt Q86VS8)
inactive: [1] -0.065 | [2] -0.003 | [3] 0.018 | [4] 0 | [5] 0.024

GOLGA8R (UniProt I6L899)
UniProt I6L899, sequence (I6L899 whole entry, looked up): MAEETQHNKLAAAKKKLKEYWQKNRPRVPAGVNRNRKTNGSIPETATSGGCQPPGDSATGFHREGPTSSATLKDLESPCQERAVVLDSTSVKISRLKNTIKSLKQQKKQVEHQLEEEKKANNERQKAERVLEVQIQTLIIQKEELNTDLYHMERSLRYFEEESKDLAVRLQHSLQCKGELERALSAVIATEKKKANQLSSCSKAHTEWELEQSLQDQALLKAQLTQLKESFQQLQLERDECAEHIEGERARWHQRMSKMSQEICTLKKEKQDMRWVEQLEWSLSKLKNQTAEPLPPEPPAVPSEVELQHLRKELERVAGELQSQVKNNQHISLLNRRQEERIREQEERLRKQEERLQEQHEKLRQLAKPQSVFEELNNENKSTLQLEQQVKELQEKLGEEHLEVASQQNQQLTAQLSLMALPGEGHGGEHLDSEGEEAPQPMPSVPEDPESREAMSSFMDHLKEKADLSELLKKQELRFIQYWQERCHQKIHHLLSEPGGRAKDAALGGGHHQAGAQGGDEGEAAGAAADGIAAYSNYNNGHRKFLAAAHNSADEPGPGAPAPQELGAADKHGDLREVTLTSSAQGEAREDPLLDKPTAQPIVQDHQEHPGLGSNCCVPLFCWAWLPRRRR
inactive: [1] 0.106 | [2] 0.211 | [3] 0.326 | [4] 0.043 | [5] -0.003

GNAS (UniProt Q5JWF2)
UniProt Q5JWF2, sequence (Q5JWF2 whole entry, looked up): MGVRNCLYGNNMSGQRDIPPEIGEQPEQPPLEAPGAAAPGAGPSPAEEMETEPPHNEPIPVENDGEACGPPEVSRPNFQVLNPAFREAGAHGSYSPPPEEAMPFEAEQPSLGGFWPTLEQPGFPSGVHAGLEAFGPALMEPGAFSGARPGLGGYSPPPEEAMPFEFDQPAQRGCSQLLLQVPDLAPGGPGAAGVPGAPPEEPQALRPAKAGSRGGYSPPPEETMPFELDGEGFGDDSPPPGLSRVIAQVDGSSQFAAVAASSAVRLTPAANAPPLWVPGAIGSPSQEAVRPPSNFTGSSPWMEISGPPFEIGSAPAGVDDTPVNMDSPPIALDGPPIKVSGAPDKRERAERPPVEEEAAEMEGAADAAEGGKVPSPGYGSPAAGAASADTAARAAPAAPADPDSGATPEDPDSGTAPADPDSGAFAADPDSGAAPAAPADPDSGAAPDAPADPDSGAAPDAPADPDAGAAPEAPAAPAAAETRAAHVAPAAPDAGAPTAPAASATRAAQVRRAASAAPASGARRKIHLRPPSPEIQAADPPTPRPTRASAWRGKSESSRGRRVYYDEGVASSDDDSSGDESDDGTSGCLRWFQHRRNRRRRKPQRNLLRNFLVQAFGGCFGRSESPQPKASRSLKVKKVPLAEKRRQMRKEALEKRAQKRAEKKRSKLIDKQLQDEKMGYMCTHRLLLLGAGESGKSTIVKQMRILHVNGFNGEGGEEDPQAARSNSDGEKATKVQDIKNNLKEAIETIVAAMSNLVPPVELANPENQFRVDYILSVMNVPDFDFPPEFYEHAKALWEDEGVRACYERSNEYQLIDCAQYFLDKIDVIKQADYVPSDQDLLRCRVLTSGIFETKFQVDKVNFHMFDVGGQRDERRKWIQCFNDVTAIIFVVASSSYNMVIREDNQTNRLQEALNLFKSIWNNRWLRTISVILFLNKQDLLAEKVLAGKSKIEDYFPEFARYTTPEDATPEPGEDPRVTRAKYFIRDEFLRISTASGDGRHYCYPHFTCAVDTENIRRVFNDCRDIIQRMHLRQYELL
inactive: [1] 0.016 | [2] -0.008 | [3] 0.045 | [4] -0.038 | [5] 0.013

GYG1 (UniProt P46976)
inactive: [1] 0.02 | [2] -0.077 | [3] -0.046 | [4] -0.008 | [5] -0.019

IDI1 isoform 2 (UniProt Q13907)
UniProt Q13907, sequence (Q13907 whole entry, looked up): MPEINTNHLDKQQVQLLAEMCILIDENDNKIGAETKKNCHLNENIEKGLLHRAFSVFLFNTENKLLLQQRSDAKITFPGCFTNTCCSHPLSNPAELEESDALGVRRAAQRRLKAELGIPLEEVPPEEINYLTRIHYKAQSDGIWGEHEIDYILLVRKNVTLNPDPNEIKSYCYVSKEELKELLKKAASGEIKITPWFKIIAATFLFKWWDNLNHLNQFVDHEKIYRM
inactive: [1] -0.024 | [2] 0.024 | [3] 0.037 | [4] 0.003 | [5] -0.007

HDGFL2 (UniProt Q7Z4V5)
inactive: [1] -0.043 | [2] 0.007 | [3] -0.03 | [4] -0.012 | [5] 0.065

GID4 (UniProt Q8IVV7)
inactive: [1] -0.012 | [2] -0.021 | [3] 0.138 | [4] 0.048 | [5] 0.009

GPAT4 (UniProt Q86UL3)
inactive: [1] 0.023 | [2] 0.046 | [3] 0.013 | [4] -0.046 | [5] -0.015

HSPA8 (UniProt P11142)
inactive: [1] -0.019 | [2] -0.032 | [3] -0.02 | [4] 0.005 | [5] -0.008
